Assay results published in PubChem BioAssay AID1839 (Johns Hopkins Ion Channel Center, 2009).
Among all 2,400 compounds or so, about 220 (9.2%) were called active. The sample as a whole holds a higher share of actives than the screen did. A number with no mark means an inactive call.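 Rule for the calls: active = signal change above the mean of dofetilide-free buffer controls plus 3 SD, so a positive margin; inactive = the rest.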

assay: nonspecific flux effects in parental CHO-K1, confirmation, counter-screen for hERG block protection project, cell-based, CHO-K1 parental line, FluxOR thallium flux (AID 1839); settings: CHO-K1 parental cells, FluxOR thallium flux fluorescence; at 10 µM;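 note: compounds applied alone with no dofetilide to cells lacking hERG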

Row | Structure (SMILES) | signal change vs control minus 3*SD hit threshold (margin above threshold, higher = more increase)
1 | Cc1cc(NC(=O)/C(C#N)=C/c2ccco2)n(-c2ccccc2)n1 | -40.7%
2 | CCCOc1ccc(C(=O)NNC(=S)NC(=O)c2ccccc2)cc1 | -44.9%
3 | c1ccc(-c2n[nH]c(-c3ccccn3)n2)cc1 | -23.5%
4 | CSc1nsc(SCC(=O)Nc2ccccc2C(=O)O)n1 | -22.4%
5 | CCCn1c(SCN2C(=O)c3ccccc3C2=O)nc2cc(Cl)ccc2c1=O | -10.9%
6 | O=C(NC(=S)NCCC1=CCCCC1)c1ccc(Br)o1 | -1.2%
7 | Cc1nn(-c2ccccc2)c(C)c1S(=O)(=O)O | -23.2%
8 | CCOC(=O)c1c(NS(=O)(=O)c2ccc(Br)cc2)sc2c1CCC2 | 32.6% (active)
9 | O=c1c2cccnc2[nH]c(=S)n1CCC1=CCCCC1 | 14.4% (active)
10 | CN(c1ccccc1)S(=O)(=O)c1ccc(Cl)c(C(=O)Nc2nn[nH]n2)c1 | -24.2%
11 | COc1ccc(NC(=O)c2cn(-c3ccccc3)nc2-c2ccncc2)cc1 | -28.9%
12 | O=C(N/N=C/c1cc(Cl)ccc1O)c1ccccc1Br | -21.5%
13 | CCCn1c(CC)nc([N+](=O)[O-])c1S(=O)(=O)c1ccccc1 | -15.2%
14 | Cc1ccc(-n2ncc3c2CCCC3NC(=O)c2csnn2)cc1C (stereo not given) | -37.5%
15 | S=c1nc(SCc2ccccc2)[nH]c2ccccc12 | 40.3% (active)
16 | Cc1ccc(NC(=S)c2nc3ccccc3s2)cc1 | -24.9%
17 | CC(/C=C1\SC(=S)N(NS(=O)(=O)c2ccccc2)C1=O)=C\c1ccccc1 | -11.8%
18 | O=c1c2ccccc2nc(-c2cccc(Cl)c2)n1O | 0.8% (active)
19 | Oc1c(Cl)cc(CN2CCCCC2)c2cccnc12 | -25.2%
20 | O=C(NNC(=S)NC(=O)c1sc2ccccc2c1Cl)c1ccc(Cl)cc1 | -22.6%
21 | Cc1cc(S(=O)(=O)N2CCOCC2)ccc1OCC(=O)NCc1ccco1 | -27.2%
22 | O=C(NC(=S)Nc1ccccc1Cl)c1csnn1 | 39.6% (active)
23 | COc1ccccc1C(=O)NCc1ccc2c(c1)OCO2 | -31%
24 | C=CCN(CC=C)C(=S)NC(=O)Cc1cccc2ccccc12 | -17.1%
25 | Cc1nn(-c2ccccc2)c(N2CCCC2)c1/C=N/O | -24.6%
26 | Cc1cccc(NC(=S)NC(=O)c2ccco2)c1C | 20% (active)
27 | CCOC(=O)C1CCN(C(=O)COC(=O)c2nn(C)c(=O)c3ccccc23)CC1 | -33.9%

Row | Structure (SMILES) | signal change vs control minus 3*SD hit threshold (margin above threshold, higher = more increase)
28 | N#Cc1cccc(N=c2ssnc2Cl)c1 | -30.2%
29 | Cc1[nH]n(-c2cccc3ccccc23)c(=O)c1/C=N/c1sc2c(c1C#N)CCC2 | -19.1%
30 | S=c1[nH]c2ccccc2c2ccccc12 | -25%
31 | CC(C)(C)c1ccc(C(=O)NC(=S)N2CCCCCC2)cc1 | -12.4%
32 | O=c1c2ccc(Cl)cc2nc(-c2ccc([N+](=O)[O-])cc2)n1O | -15.4%
33 | COc1cccc(NC(=O)c2nn(-c3ccc(OC)cc3OC)c(=O)c3ccccc23)c1 | -26.1%
34 | COc1ccc(NC(=O)CNC(=O)c2cccs2)cc1Cl | -23.5%
35 | O=C(NC(=S)Nc1nc(-c2ccccc2)cs1)c1cncc(Br)c1 | -17.9%
36 | Cc1cccc(-n2c(=S)[nH]c3sc4c(c3c2=O)CCc2ccccc2-4)c1 | -27.1%
37 | NC(=O)CSc1nc2ccccc2c(=O)n1CCc1ccccc1 | -28.3%
38 | O=C(NC(=S)N(CC1CCC1)CC1CCCO1)c1cccc([N+](=O)[O-])c1 (stereo not given) | -12.6%
39 | COc1ccc(C(=O)NC(=S)N2CCC(C)CC2)cc1Br | -12.4%
40 | N#Cc1cccc(NC(=O)c2nc(-c3ccccc3)n(-c3ccccc3)n2)c1 | -41.8%
41 | Cc1nn(-c2cccc(C(F)(F)F)c2)c(Cl)c1/C=N/Nc1cccc(C(=O)O)c1 | -28.4%
42 | COc1cccc(C(=O)NNC(=O)C(=O)Nc2cccc3ccccc23)c1 | 11.1% (active)
43 | COc1ccc(S(=O)(=O)Nc2ccc(Cl)cn2)c(C)c1C | -32.2%
44 | COc1ccccc1C(=O)NNC(=O)C(=O)Nc1ccc(C)c(Cl)c1 | 55.4% (active)
45 | O=c1c(-c2ccc(Cl)cc2)[n+]([O-])c2ccccc2n1O | 29.3% (active)
46 | CC/C(=N\NC(=O)c1nnn(-c2nonc2N)c1-c1cccs1)c1ccccc1 | -25.4%
47 | O=C(c1cccs1)N1CCN(C23CC4CC(CC(C4)C2)C3)CC1 | -34.9%
48 | O=C(Cc1ccccc1)Nn1c(-c2ccccc2)nc2ccccc2c1=O | -21.4%
49 | CC(C)CC(=O)Nc1nc(=S)ss1 | -30.3%
50 | COc1ccc(CCNC(=O)CSc2ccc3nnc(CCNC(=O)c4ccccc4)n3n2)cc1OC | -23.3%
51 | Cn1cc([N+](=O)[O-])c(C(=O)NCc2cc3cc(Cl)ccc3[nH]2)n1 | -24.3%
52 | O=C(Nc1nnc(-c2ccc3c(c2)CCCC3)o1)C1COc2ccccc2O1 (stereo not given) | -35%
53 | O=c1c2ccccc2[nH]c(=S)n1C1CCCCC1 | -31.6%
54 | CCOC(=O)c1c(-c2ccccc2)csc1NC(=S)NC | -10.9%

Row | Structure (SMILES) | signal change vs control minus 3*SD hit threshold (margin above threshold, higher = more increase)
55 | S=C(NCCc1ccccc1)N/N=C/c1c(Cl)cccc1Cl | -34.7%
56 | Cc1ccnc(SCCn2c(N3CC(C)OC(C)C3)nc3c2c(=O)n(C)c(=O)n3C)n1 (stereo not given) | -31.9%
57 | O=C(CCn1c(=S)[nH]c2cc3c(cc2c1=O)OCO3)NCc1ccc(Cl)cc1 | -22.3%
58 | CCNC(=O)C/C(C)=N/NC(=O)C(=O)Nc1ccc(CC)cc1 | -7.4%
59 | C=CCN(CC=C)C(=S)NC(=O)/C=C/c1ccc(OC)cc1 | -19.8%
60 | O=C(O)CN1C(=O)c2ccc(Oc3ccc4c(c3)C(=O)N(CC(=O)O)C4=O)cc2C1=O | -18.4%
61 | COC(=O)C1=NN(C(=O)c2ccc(C)cc2)C(O)(c2ccc(Cl)cc2)C1 (stereo not given) | 46.4% (active)
62 | CCc1ccc(NC(=O)C(=O)NNC(=O)c2ccc(OC)cc2)cc1 | 21.6% (active)
63 | Cc1ccc(N/C=C/C(=O)c2cccs2)cc1 | -25.9%
64 | Cn1c(=O)c2c(nc(Cl)n2CC(=O)N2CCCCC2)n(C)c1=O | -27.9%
65 | CCOC(=O)N1CCN(C(=O)CCn2c(=S)[nH]c3ccsc3c2=O)CC1 | -14.4%
66 | Cc1ccc2[nH]c(C(=O)O)c(-c3ccccc3)c2c1 | -18.6%
67 | Cc1c(-c2ccn[nH]2)cc(NC(=O)c2ccc(Cl)cc2)c(=O)n1N | -40%
68 | S=c1nc(Cc2ccccc2)[nH]c2ccccc12 | 36% (active)
69 | Cc1ccc(C(=C2C3C=CC2C2C(=O)NC(=O)C32)c2ccc(C)cc2)cc1 (stereo not given) | -28.1%
70 | Cc1cccc(NC(=S)NC(=O)c2ccc(Br)o2)c1 | 9.1% (active)
71 | CCOC(=O)c1c(-c2ccc(C)o2)csc1NC(=S)NC(=O)N(C)C | -14.3%
72 | O=C(O)c1ccc2c(c1)C(=O)N(c1cc([N+](=O)[O-])ccn1)C2=O | -24.2%
73 | CN(C)c1ccc(C(CNS(=O)(=O)c2ccc([N+](=O)[O-])cc2)N2CCCC2)cc1 (stereo not given) | -29%
74 | COCC(=O)NC1CC2CCC(C1)N2C(=S)Nc1ccccc1C(=O)OC (stereo not given) | -14.6%
75 | Cc1ccc(NC(=O)c2cc(NC(=O)/C=C\C(=O)O)ccc2N2CCCCC2)cc1 | -12.7%
76 | CN(C)CCOC(=O)C1(c2ccccc2)CCCC1 | -31.9%
77 | COc1ccc(OC(=O)Cc2cccc3ccccc23)cc1 | -30.2%
78 | Cn1c(=O)c(-c2cc(=O)[nH][nH]2)c(O)c2ccccc21 | -23.6%
79 | Cc1noc(C)c1-c1nnc(-c2ccc(C(F)(F)F)cc2)o1 | -18.1%
80 | Cc1ccc(N=Cc2cc(Br)cc(Cl)c2O)cc1 | -4.8%
81 | COc1ccc(C(=O)NC(=S)N2CCC(C)CC2)cc1 | -29%

Row | Structure (SMILES) | signal change vs control minus 3*SD hit threshold (margin above threshold, higher = more increase)
82 | Cc1c(C(=O)N/N=C/c2ccccn2)nnn1-c1nonc1N | -22.2%
83 | Cc1ccc(NC(=S)NC(=O)c2ccc(Br)o2)c(C)c1 | -19.5%
84 | CCOC(=O)c1c(O)c2ccccc2n(C)c1=O | -25%
85 | COc1ccc(C2/C(=C(/O)c3ccc(Br)cc3)C(=O)C(=O)N2C)cc1 (stereo not given) | -34.2%
86 | O=C(Cn1nnc(-c2cccc(C(F)(F)F)c2)n1)N1CCCCCC1 | -29.6%
87 | CCOC(=O)c1sc2ncnc(NCC(c3cccs3)N(C)C)c2c1C (stereo not given) | 3.3% (active)
88 | C=CCn1c(O)c(N=NC(=S)Nc2ccc(OC)cc2)c2ccccc21 | -17.1%
89 | CC(C)(C)C1(O)CC(C(F)(F)F)=NN1C(=O)Cc1ccc([N+](=O)[O-])cc1 (stereo not given) | -27%
90 | C#CCN1C(=O)S/C(=C\c2ccc(-c3ccc(C(=O)O)cc3C)o2)C1=O | -26.1%
91 | CCCN(CCC)C(=S)NC(=O)c1ccc(-c2ccccc2)cc1 | 18.5% (active)
92 | O=C(NC(=S)Nc1cccc(C(F)(F)F)c1)c1csnn1 | 52.4% (active)
93 | CCOc1ccc2nc(/N=C/c3c(C)[nH]n(-c4ccc(C)cc4)c3=O)sc2c1 | 33.5% (active)
94 | CCOc1cc(Br)c(C(=O)O)cc1OC | -30.9%
95 | COCCCn1c(=S)[nH]c2sc3c(c2c1=O)CCCC3 | 2.5% (active)
96 | CCOC(=O)NC(=S)Nc1ccc(C(C)(C)C)cc1 | -14.3%
97 | CCn1c(O)c(N=NC2=NC(=O)CS2)c2cc(C)ccc21 | -27.3%
98 | Cc1sc2ncnc(SCC(=O)c3ccc(O)cc3O)c2c1C | -22.1%
99 | CC1CCc2sc(-c3n[nH]c(=S)o3)cc2C1 (stereo not given) | -19.1%
100 | N#CCCN(Cc1ccccc1)C(=S)NC(=O)c1ccccc1 | -30.7%
101 | CCOC(=O)C1=C(O)/C(=C/c2ccc(OCC(=O)O)c(OC)c2)SC1=Nc1ccc(OCC)cc1 | -28.1%
102 | C/C(=N\NC(=O)c1cc2ccccc2cc1O)c1cc2ccccc2o1 | 50.8% (active)
103 | COc1cccc(N=Nc2ccc(O)c3ncccc23)c1 | -23.6%
104 | CCc1ccc2[nH]c(=O)c(-c3ccccc3)c(O)c2c1 | -28.9%
105 | COc1ccc2nc(/N=C/c3c(C)[nH]n(-c4ccc(C)cc4)c3=O)sc2c1 | 62.6% (active)
